# Reference: publication PMC4336329 (PLoS ONE, 2015)
# In all, about 310,000 compounds went through this assay and about 14,000 (4.5%) showed an effect of 50% or more. Effects have a minus sign here. The list comes from a sample in which strong results are over-represented; it also holds similar structures and randomly drawn compounds.
# Target: human ether-à-go-go-related gene (hERG) potassium channel (human, UniProt Q12809)
# Assay: primary screen, population patch clamp on CHO cells stably expressing hERG; higher = less effect of the substance
# 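Also: peak tail current of the secondary pulse compared with the same well before compound.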
# human ether-à-go-go-related gene (hERG) potassium channel, sequence (Q12809 whole entry, looked up): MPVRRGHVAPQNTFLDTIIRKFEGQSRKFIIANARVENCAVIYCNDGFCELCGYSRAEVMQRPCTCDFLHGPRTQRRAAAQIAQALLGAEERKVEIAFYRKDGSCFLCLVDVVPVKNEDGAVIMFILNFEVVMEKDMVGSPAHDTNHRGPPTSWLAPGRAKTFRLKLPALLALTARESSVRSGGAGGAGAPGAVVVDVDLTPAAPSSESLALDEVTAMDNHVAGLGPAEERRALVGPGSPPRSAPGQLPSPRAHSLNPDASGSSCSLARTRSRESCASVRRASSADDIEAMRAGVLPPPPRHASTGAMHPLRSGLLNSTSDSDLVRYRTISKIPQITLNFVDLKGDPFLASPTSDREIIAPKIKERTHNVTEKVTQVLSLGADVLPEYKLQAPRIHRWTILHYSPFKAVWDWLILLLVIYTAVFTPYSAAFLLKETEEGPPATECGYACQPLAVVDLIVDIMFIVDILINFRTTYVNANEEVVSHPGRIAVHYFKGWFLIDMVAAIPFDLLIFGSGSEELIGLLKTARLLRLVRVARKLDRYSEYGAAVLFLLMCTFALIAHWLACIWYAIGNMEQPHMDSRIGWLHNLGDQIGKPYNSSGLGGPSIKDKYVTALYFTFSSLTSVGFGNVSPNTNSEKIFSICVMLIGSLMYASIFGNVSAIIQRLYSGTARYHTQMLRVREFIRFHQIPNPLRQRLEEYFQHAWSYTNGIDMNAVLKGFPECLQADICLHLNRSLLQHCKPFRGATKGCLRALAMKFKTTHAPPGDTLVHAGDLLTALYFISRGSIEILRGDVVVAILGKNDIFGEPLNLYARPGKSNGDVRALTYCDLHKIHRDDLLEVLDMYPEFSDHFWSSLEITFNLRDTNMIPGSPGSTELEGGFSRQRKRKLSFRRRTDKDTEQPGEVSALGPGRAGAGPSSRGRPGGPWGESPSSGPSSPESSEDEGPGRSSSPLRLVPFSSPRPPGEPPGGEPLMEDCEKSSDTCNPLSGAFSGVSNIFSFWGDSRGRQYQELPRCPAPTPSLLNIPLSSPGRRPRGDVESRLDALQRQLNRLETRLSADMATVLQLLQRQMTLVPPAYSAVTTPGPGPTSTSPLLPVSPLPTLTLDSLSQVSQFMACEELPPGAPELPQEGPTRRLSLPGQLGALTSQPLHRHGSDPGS
row,SMILES,"hERG current change (%, negative = inhibition) at 10uM [%]"
1,Cc1cccn2c(=O)c3cc(C(=O)N4COCC4(C)C)sc3nc12,0.269
2,CCCCC1=CC2=CC(=O)C(C)(OC(=O)CC)C(=O)C2=CN1CCCCO (stereo not shown),0.395
3,CCCN(CC1CC1)C(=S)NC(=O)c1ccccc1Br,-4.58
4,Cc1ccc(C)c(NS(=O)(=O)c2cc(C(=O)NCc3ccco3)ccc2C)c1,-52.3
5,COc1cnn(-c2ccc(C)cc2)c(=O)c1SCc1ccccc1,-20.9
6,O=C(NC1CCN(Cc2ccccc2)CC1)c1cc(Br)c(Br)[nH]1,-2.75
7,CC(=O)NC(NC(=S)Nc1ccc(N=Nc2ccccc2)cc1)C(Cl)(Cl)Cl (stereo not shown),19.6
8,Cc1occc1C(=O)NNC(=O)CN1C(=O)NC(C)(c2ccccc2)C1=O (stereo not shown),19.1
9,O=C(CCOc1ccccc1)Nc1ccnn1C1CCN(Cc2ccc(O)cc2)CC1,-31.3
10,COc1ccc(CNC(=O)C2CCN(S(=O)(=O)c3ccc4c(c3)NC(=O)CO4)CC2)cc1,16.7
11,CCOC(=O)C1(Cc2ccccc2)CCN(Cc2cc(=O)c3ccccc3[nH]2)CC1,13.5
12,Cc1ccc2nc(N3C(=O)C(O)=C(C(=O)c4ccc(C)o4)C3c3ccco3)sc2c1 (stereo not shown),12.8
13,COc1cc(OC)cc(-c2cc3nc(C)c(CCC(=O)O)c(C)n3n2)c1,26
14,O=C1N(Cc2cccc(Cl)c2)C[C@@H]2C[C@@H](c3cccc4cccnc34)N3CCC[C@@]123,-78
15,COc1ccc(CCNS(=O)(=O)c2cccc(F)c2)cc1OC,-1.75
16,S=C(NCCc1ccccc1)N1CCCCC1,14.4
17,Cc1[nH]c2ccccc2c1SCCN,2.5
18,Cc1cccc(-n2c(SCC(N)=O)nnc2-c2ccccn2)c1C,1.28
19,CN(CC1CCN(CCc2cccc(C(F)(F)F)c2)CC1)C(=O)c1ccccc1,-68.5
20,Cc1ccc(Nc2cc(C)nc3c(C)cccc23)cc1,-53.3
21,CC(=O)c1ccc(OCC(=O)N(C2CCCCC2)C2CCS(=O)(=O)C2)cc1 (stereo not shown),-2.18
22,CC1CC(C)CN(C(=O)COC(=O)c2cc([N+](=O)[O-])ccc2N2CCOCC2)C1 (stereo not shown),-54.7
23,CCCCN1CCc2c(c3ccccc3n2Cc2ccccc2)C1,-72.9
24,CN(Cc1ccccc1)C(=O)c1cc(S(=O)(=O)N2CCOCC2)cn1C,-7.13
25,C=CCNC(=O)c1cnn(-c2ccccc2)c1-c1ccccc1,10.4

row,SMILES,"hERG current change (%, negative = inhibition) at 10uM [%]"
1,COCc1ccc(CN2CCC(n3nccc3NC(=O)CCCc3ccccc3)CC2)o1,21.5
2,O=C1CN(C(=O)COC(=O)C2CC(=O)N(Cc3ccco3)C2)c2ccccc2N1 (stereo not shown),-7.99
3,NC(=O)c1ccccc1OCC(=O)Nc1ccc2c(c1)CCC2,5.27
4,CCCCc1nnc(NC(=O)CCc2ccccc2)s1,19.3
5,O=C(COC(=O)C1(c2ccccc2F)CCCC1)Nc1ncc(C(F)(F)F)cc1Cl,-10.1
6,Cc1c(C(=O)N2CCN(Cc3ccc4c(c3)OCO4)CC2)sc2ncnc(N3CCN(c4ccccc4)CC3)c12,7.82
7,NC(=O)c1cc(-c2csc(NCCc3ccccc3)n2)ccc1O,6.05
8,O=C1C2ON(c3ccccc3)C(c3cccnc3)C2C(=O)N1c1ccccc1 (stereo not shown),18.1
9,COc1cccc(OCC(O)CNC(C)c2ccccc2)c1.Cl (stereo not shown),2.14
10,C=CCn1c(-c2cccnc2Cl)nc2ccccc21,8.48
11,O=C(Nc1cc([N+](=O)[O-])ccc1F)C1CC1,-4.7
12,CCC1CCCCN1CC(=O)c1c(C)[nH]c2ccc(OC)cc12 (stereo not shown),-20.6
13,Cc1ccc(S(=O)(=O)/C(C#N)=C/c2c(N3CC(C)OC(C)C3)nc3c(C)cccn3c2=O)cc1 (stereo not shown),-28.1
14,O=C(CN1CCOCC1)Nc1ccc([N+](=O)[O-])cc1Br,-43.7
15,Cc1cccc(NC(=O)C2CCN(C(=O)c3ccccc3C)CC2)n1,-17.6
16,COc1ccc(-n2c(SCC#N)nnc2-c2cccnc2)cc1,-34
17,CCN(CC(=O)NCc1cccs1)C(=O)CCOc1ccccc1C,-19.8
18,Cc1sc(NC(=O)c2ccco2)c(CN2CCC(C)CC2)c1C,-16.2
19,COc1ccc(CNc2ncc(-c3ccccc3)n2C)c2ccccc12.O=C(O)C(=O)O,-34.5
20,N/C(Cc1ccc(Cl)cc1)=N\OC(=O)Cc1ccc([N+](=O)[O-])cc1,-4.32
21,Cc1ccc(C(=O)OCC(=O)Nc2cc(S(C)(=O)=O)ccc2Cl)cc1S(=O)(=O)N1CCCCC1,-26.9
22,N#Cc1ccc(OCc2cccc(S(=O)(=O)N3CCOCC3)c2)cc1,-82.1
23,CSc1nnc(CNC(=O)c2ccccc2)n1-c1cccc(C)c1,-6.07
24,O=C(O)C(=O)O.OCC1CCCCN1CC(O)COC(c1ccc(F)cc1)c1ccc(F)cc1 (stereo not shown),-71
25,COc1cc(NC(=O)COc2cccc(C)c2C)ccc1NC(=O)c1ccco1,13

row,SMILES,"hERG current change (%, negative = inhibition) at 10uM [%]"
1,Cc1nc2ccc(NC(=O)c3cccs3)cc2c(=O)n1Cc1ccc(Cl)cc1,9.84
2,O=C(NCCCC1CCCC1)C1CCC(=O)N(Cc2cccc(F)c2)C1 (stereo not shown),-15.2
3,CCN(CC(=O)Nc1c(F)cccc1F)C(=O)CCCNC(=O)c1ccc(Cl)cc1,-7.06
4,CCOC(=O)C1CCN(CC(O)COCc2cccs2)CC1 (stereo not shown),-38
5,CCN(CC)CCCn1c2c(c(SCC(=O)Nc3ccccc3Cl)nc1=O)CCC2,-55.4
6,OCCC1CN(Cc2nc3ccccc3s2)CCN1C1CCCCC1 (stereo not shown),-60
7,O=C(c1noc2c1CCCC2)N1CCCCC1,-0.65
8,C=CCOC(=O)/C(=C\c1cccc2ccccc12)NC(=O)c1ccccc1,-9.44
9,O=C(NCCC1=CCCCC1)C1CCCN(S(=O)(=O)c2ccccc2)C1 (stereo not shown),6.97
10,Cc1ccc(N(CC(=O)Nc2c(C)cccc2C)S(C)(=O)=O)cc1,1.65
11,O=C(c1ccc(Cl)cc1)N1CCC(C(=O)N2CCCc3ccccc32)CC1,-76.4
12,COc1ccc(S(=O)(=O)N(CCN2CCOCC2)Cc2cc(OC)ccc2OC)cc1,-10.7
13,COc1cccc(C2(c3cccc(OC)c3)CC2C(=O)Nc2ccccc2Cl)c1 (stereo not shown),14
14,O=C(c1cccnc1)N1CCN(c2ccccc2Cl)CC1,-18.5
15,CC(c1nc2ccccc2c(=O)[nH]1)N1CCCN(S(=O)(=O)c2ccc(F)cc2)CC1 (stereo not shown),-59.1
16,COc1ccc(C(=O)NCc2nnc(SCC(=O)NO)n2Cc2ccccc2)cc1,-5.01
17,COc1cccc(-n2c(SCC(=O)NC(C)(C)C)nnc2-c2ccoc2C)c1,-64.5
18,COc1ccc(NC2CCCN(C(=O)c3oc(C)cc3C)C2)cc1OC (stereo not shown),16.2
19,O=C(NCCN1CCc2ccccc2C1)Nc1ccc(F)cc1,-37.5
20,CN(C)CCC(Oc1ccccc1OCc1ccccc1)c1ccccc1.O=C(O)C(=O)O (stereo not shown),-68.6
21,COc1ccc(C(=O)N2CCN(c3ccccn3)CC2)cc1,3.55
22,O=P(O)(O)O.c1ccc(CSCCc2ccncc2)cc1,-5.48
23,O=C(NCCCn1ccnc1)c1cn(-c2ccccc2)nc1-c1ccccc1,-47.1
24,COc1cccc(NC(=O)c2ccc(-c3ccc([N+](=O)[O-])cc3)o2)c1,-36.2
25,COCCC1CCCCN1Cc1cn(-c2ccccc2)nc1-c1ccc2c(c1)OCO2 (stereo not shown),-55.8

row,SMILES,"hERG current change (%, negative = inhibition) at 10uM [%]"
1,Fc1ccc(CSc2nnc(CN3CCOCC3)n2-c2ccccc2)c(Cl)c1,-24
2,CCOc1ccc(/C=C/C(=O)N(C)CC(=O)Nc2cccc(F)c2)cc1OCC,10.6
3,CNC(=O)c1ccccc1Sc1ccccc1C#N,19.1
4,COc1ccc2cc(C(=O)C3CCCN(C(=O)c4sc(C)nc4C)C3)ccc2c1 (stereo not shown),-22.8
5,Cc1ccc(C)c(CN2CCC(CNC(=O)Nc3ccc(C)c(F)c3)CC2)c1,-27.5
6,O=C(COc1ccc(/C=N/NC(=O)c2cc3ccccc3o2)cc1Cl)Nc1ccccc1,6.96
7,CC(CC(=O)O)CC(=O)Nc1cc([N+](=O)[O-])ccc1O (stereo not shown),-2.89
8,CC(C)(C)NCC(=O)N/N=C/c1ccc(OCc2ccccc2)cc1,-60.5
9,O=C(COC(=O)c1ccc(S(=O)(=O)N2CCCC2)cc1)NCc1ccco1,-10.1
10,C[N+](C)(C)CCN1C(=O)CSC1=O.[I-],10.3
11,O=S(=O)(c1cccs1)N1CCC(Cc2ccccc2)CC1,6.58
12,CCC(=O)c1ccc(OCC(=O)NCC2(N3CCCCC3)CCCCC2)cc1,-51.5
13,O=C(O)c1ccc(/C=N/NC(=O)C2CC2(c2ccccc2)c2ccccc2)cc1 (stereo not shown),17.9
14,Cc1ccc(OCCCCN2CCC(C)CC2)cc1.O=C(O)C(=O)O,-23.4
15,CCOc1ccc(N2C(=O)CC(N3CCN(c4ccccc4F)CC3)C2=O)cc1 (stereo not shown),6.59
16,COC(=O)C1=CN(c2ccc(Cl)cc2)C=C(C(=O)OC)C1c1ccc([N+](=O)[O-])cc1,16.2
17,COc1ccc2c(C)c(CC(=O)N3C[C@H]4C[C@@H](C3)c3cccc(=O)n3C4)c(=O)oc2c1,-32.4
18,COc1ccc(N2CCN(CC(O)COc3ccc(F)cc3)CC2)cc1.Cl (stereo not shown),-69.9
19,Cc1cccc(NS(=O)(=O)c2cccc(C(=O)NCC3(N4CCCCC4)CCCCC3)c2)c1,-89.9
20,c1cc2c(cc1C1CCCCC1)c1c3n2CCN=C3CCC1,-33.9
21,CS(=O)(=O)NCc1nnc2n1-c1ccc(Cl)cc1C(c1ccccc1)=NC2,6.2
22,CCOC(=O)c1[nH]c2ccc(F)cc2c1N=C(C)N(CC)CC,-55.4
